According to PubChem BioAssay (Tox21):
Records with an inconclusive call do not appear. Where a call stands in place of a potency, no number is given. Calls of active or inactive are those of the source. The call rests on the fitted dose curve; in most records, active means well fitted cell-killing curve with a large enough effect in the repeat runs; inconclusive means weak or mixed curves; inactive means no such curve, though single readings can be large or run the other way.

assay: qHTS assay to identify small molecule antagonists of the androgen receptor (AR) signaling pathway - cell viability counter screen (AID 743033; further: nearly all actives have a fitted effect of over 45% in size); conditions: AR-bla HEK293 viability, CellTiter-Glo luminescence, 16 h; series mostly up to 58.5 µM
Potency means the concentration at half of the fitted maximal effect.

Row | SMILES | Potency
1 | O=S(=O)(c1ccccc1)c1ccc(Cl)cc1 | inactive
2 | CCCCC(CC)CNCC(CC)CCCC (centres undefined) | inactive
3 | CNCCCC1c2ccccc2C=Cc2ccccc21 | inactive
4 | C1COCO1 | inactive
5 | OC(CCCN1CCCCC1)(c1ccccc1)c1ccccc1 | inactive
6 | COc1ccc(C(=O)c2cccc(O)c2)c(OC)c1 | inactive
7 | Fc1ccccc1[C@@H](F)COC1CCC(Nc2ncnc3[nH]ncc23)CC1 (some centres undefined) | 49 µM (active)
8 | CCCCCCCCCCCCCCCCBr | inactive
9 | CC(=O)Nc1ccc(N)cc1 | inactive
10 | CCC(C)(C)C1CCC(O)CC1 (centres undefined) | inactive
11 | Cc1ccc(/C=N/n2c(-c3ccccc3)csc2=S)cc1 | inactive
12 | CNC(=O)N(c1ccccc1)c1ccccc1 | inactive
13 | CC(CCc1ccc2c(c1)OCO2)NN (centres undefined) | inactive
14 | Cc1cc(O)c(C(C)C)cc1Cl | inactive
15 | COC(=O)[C@@H]1CC2=CC(=O)CC[C@]2(C)[C@@]23O[C@@H]2C[C@@]2(C)[C@@H](CC[C@@]24CCC(=O)O4)[C@H]13 | inactive
16 | CCCCCCCCCCOS(=O)(=O)O | inactive
17 | C[C@@H]1C[C@H]2[C@@H]3CCC4=CC(=O)C=C[C@]4(C)[C@@]3(F)[C@@H](O)C[C@]2(C)[C@H]1C(=O)CO | inactive
18 | CO[C@H]1C=CO[C@@]2(C)Oc3c(C)c(O)c4c(O)c(c5c(c4c3C2=O)=NC2(CCN(CC(C)C)CC2)N=5)NC(=O)/C(C)=C\C=C/[C@H](C)[C@H](O)[C@@H](C)[C@@H](O)[C@@H](C)[C@H](OC(C)=O)[C@@H]1C | inactive
19 | O=C(O)c1snc(Cl)c1Cl | inactive
20 | Cc1ccnc2ccccc12 | inactive
21 | OCCSc1ccccc1 | inactive
22 | CO[Si](C)(OC)OC | inactive
23 | CC(=O)Oc1ccc(C(=C2CCCCC2)c2ccc(OC(C)=O)cc2)cc1 | inactive
24 | CCCCCCOC(=O)CCCCCCCC(=O)OCCCCCC | inactive
25 | O=C(O)c1cccc(O)c1 | inactive
26 | CC(=O)Oc1ccc2c(c1)CC[C@@H]1[C@@H]2CC[C@]2(C)[C@@H](O)CC[C@@H]12 | inactive
27 | CCC(C)(O)CCC=C(C)C (centres undefined) | inactive
28 | COC(OC)(C(=O)c1ccccc1)c1ccccc1 | inactive
29 | Cc1oncc1C(=O)Nc1ccc(C(F)(F)F)cc1 | 54.9 µM (active)
